# High-throughput results from PubChem.
# Rows were chosen to be rich in hits. Some 21% of all compounds tested hit in one or more screens of this group.
# Pf growth 48h: Primary qHTS for delayed death inhibitors of the malarial parasite plastid, 48 hour incubation; 310,000 compounds, 5.9% hits; Potency, µM (doses to about 28.7 µM), for inactives: top-dose activity change, negative = inhibition, hits mostly inhibitors; P. falciparum luciferase growth in erythrocytes, 48 h; AID 504832, 2011; also: potency is read from the fitted curve at half-maximal effect; % is scaled to controls: 0 for no effect and ±100 for the full control effect
#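 Erythrocytes infected with P. falciparum carrying an integrated firefly luciferase reporter (2% hematocrit, 0.1% parasitemia final) were exposed to compounds in RPMI 1640 with 0.5% Albumax at 37 C, 5% CO2. Growth inhibition was scored as reduced luminescence.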
# Sm TGR block: qHTS Assay for the Inhibitors of Schistosoma Mansoni Peroxiredoxins; Schistosoma mansoni thioredoxin glutathione reductase (TGR), Q962Y6; purified TGR, DTNB reduction, TNB absorbance 405 nm; Potency, µM (doses to about 114 µM), for the others: top-dose activity change, negative = inhibition, most hits filed as inhibitors; 360,000 compounds, 3% hits; also: potency is read from the fitted curve at half-maximal effect; % is scaled to controls: 0 for no effect and ±100 for the full control effect; nearly all actives have a fitted effect of over 60% in size
#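 First, TGR (20 nM dispensed) and NADPH were mixed with compound. Second, a 15 min room-temperature incubation followed. Third, further NADPH and then DTNB were added to start the reaction. Finally, TNB absorbance was monitored kinetically.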
# Shiga toxin inh: A qHTS for Small Molecule Inhibitors of Shiga Toxin | Vero cells, Shiga toxin protein synthesis inhibition reporter | inhibition, % at 38.7 µM | 290,000 compounds, 9.2% hits; in the data active = inhibition mostly above about 28%, no sharp cut-off; inactive = mostly below about 43%; also: 0% is about no effect
# NS1 inh: qHTS Assay for Inhibitors of Influenza NS1 Protein Function; Potency, µM (highest dose often 46.1 µM), without a hit: at the highest dose activity, positive = more growth; 270,000 compounds, 0.4% hits; AID 2326, 2010; calls by dose curve; also: potency is read from the fitted curve at half-maximal effect; actives are rising curves; nearly all actives have a fitted effect of over 50% in size
#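 In this qHTS, NS1 from influenza A is expressed in budding yeast, where it slows growth. Cells are switched from glucose to 2% galactose medium (pH 6.0, -URA), treated with compound, and growth recovery is read at OD600.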
# Pf growth 96h: Primary qHTS for delayed death inhibitors of the malarial parasite plastid, 96 hour incubation. P. falciparum luciferase reporter growth, 96 h. 320,000 compounds, 6.9% hits. Potency, µM (titrated, usually from 28.7 µM), inactives show top-dose activity change, negative = inhibition, hits mostly inhibitors. AID 504834, 2011; also: potency is read from the fitted curve at half-maximal effect; % is scaled to controls: 0 for no effect and ±100 for the full control effect
#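 Two-generation exposure (96 h) targets delayed-death phenotype. Reporter parasites carrying integrated firefly luciferase, in red cells at 2% hematocrit and 0.05% parasitemia final, kept at 37 C, 5% CO2; luminescence loss indicates inhibition.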
# CHX counter: Cycloheximide Counterscreen for Small Molecule Inhibitors of Shiga Toxin | cell reporter, cycloheximide protein synthesis inhibition counterscreen | max response, % | 300,000 compounds, 12% hits; in the data active = max response mostly above about 13%, no sharp cut-off; inactive = mostly below about 14%; also: read at 38.3 µM for the half of the compounds with a filed dose; 0% is about no effect
# Numbers without * were called inactive; u = inconclusive; x = no result shown; [ ] = another dose, or the depositor's remark. Unless noted, calls follow the shape of the dose curve; as a rule, active = well fitted curve in the direction sought with a large enough effect; inconclusive = small, poorly fitted or top-dose-only effect, or another doubt; inactive = no such curve, though single readings can be large; an effect the other way counts as inactive or inconclusive.
SMILES,Pf growth 48h,Sm TGR block,Shiga toxin inh,NS1 inh,Pf growth 96h,CHX counter
CCOc1cc(CNCCCN2CCOCC2)ccc1OCC(=O)Nc1cccc2ccccc12,2.94µM*,-6.1%,-11.7,-1.3%,2.62µM*,2.5
CC(C)[C@H](NC(=O)c1ccccc1)C(=O)OCC(=O)NCc1ccc(F)cc1,2.3%,-10.6%,-5.7,2.9%,24.2%,-1.6
CC(C)(C)NCC(O)COc1c(F)cc(Br)cc1F (configuration not stated),11.7µM*,4.0%,-10.9,1.0%,x,-0.8
Cc1cccc(C)c1NC(=O)CSc1nc2ncccc2o1,x,-0.2%,x,x,x,x
Cc1cccc(/C=C2\CCC(C3CCCC3)C2=O)c1 (configuration not stated),32.7%,-11.2%,13.6,-2.8%,14.0%,14.8*
CCOc1cccc(C(=O)Nc2ccncc2)c1,-1.2%[5.75 µM],14.2%,-2.3,x,48.2%,-0.6
COc1ccc(S(=O)(=O)Nc2ccccc2C(=O)N2CCCCC2)cc1C,1.0%,4.5%,-2.1,-15.4%,u,4.5
CC1=CC(C)(C)Nc2ccc(OC(=O)c3ccco3)cc21,11.7µM*,-20.1%,37.6,-57.4%,9.28µM*,17.3*
O=C(NCC1CC1(Cl)Cl)Nc1ccc(Cl)c(Cl)c1 (configuration not stated),u,3.2%,94.3*,-86.5%,u,15.3
Cc1ccc(S(=O)(=O)Nc2cc3c4c(c2)CCC(=O)N4CCC3)cc1,-6.2%,-4.2%,x,x,-22.8%,x
C/C(=N/Oc1nc(C)cc(C)n1)c1ccccc1,x,2.9%,49.7,-1.8%,24.6%,19.2*
CCn1c(=O)cc(SCC(=O)NCCCN2CCN(c3ccccc3F)CC2)c2ccccc21,11.7µM*,-10.4%,-6.3,3.1%,u,15.3
CCOc1cccc(C(=O)Nc2ccc3[nH]ncc3c2)c1,144.5%,7.7%,21.8*,7.3%,-2.4%,35.7*
CCN(CC)CCCNc1ncnc2c1cnn2-c1ccc(C)c(C)c1,x,12.4%,x,x,x,x
CCOC(=O)C1=NOC(C(=O)NN(C)c2ncc(C(F)(F)F)cc2Cl)C1 (configuration not stated),u,-25.5%,-3.8,x,48.9%,7.5
O=C(CCC1CCCN(C(=O)CCC(F)(F)F)C1)NCc1ccc(F)c(F)c1 (configuration not stated),-14.6%,25.0%,-2.4,-0.1%,25.1%,-1.1
S=C(Nc1ccc(Cl)cc1)NC1CC2CCCC(C1)N2C1CC1 (configuration not stated),10.4µM*,u,-5.8,10.2%,10.4µM*,-5.4
COCCNC(=S)N1CCN(C/C=C/c2ccccc2)CC1,15.4%,-4.7%,-5.8,4.5%,u,-2.0
COc1ccc(-c2cn3ccccc3n2)cc1,115.1%,4.0%,45.7,-3.3%,-9.7%,31.5*
CC(C)CCn1cnc2c(sc3nc4c(cc32)CSC(C)(C)C4)c1=O,265.4%,0.6%,42.6*,8.8%,211.2%,37.8*
O=C(c1ccco1)N1CCN(c2ccc(Cl)c(Cl)c2)CC1,x,x,x,-72.9%,x,x
O=[N+]([O-])c1ccc2nc(-c3ccccc3)oc2c1,349.7%,7.0%,71.2*,x,8.7%,26.0*
S=C(NCc1ccco1)N/N=C/c1ccncc1,16.0%,-4.6%,-11.9,0.8%,-7.7%,-2.5
Brc1ccc2c(c1)CN1CCCC1=N2,10.4µM*,11.4%,-12.2,1.8%,u,-3.4
Nc1nonc1-c1nc2ccccc2n1CC(=O)NC1CCCC1,12.3%,5.3%,44.7,-6.3%,10.4µM*,-4.6
CN(C)c1cccc(C(=O)N/N=C/c2ccsc2)c1,121.5%,-18.4%,80.3*,5.6%,59.0%,67.0*
COc1ccc(S(=O)(=O)N2CCC(C(=O)NC3CC3)CC2)cc1C,u,0.5%,-2.2,8.6%,3.29µM*,7.6
COc1ccc(OC)c(S(=O)(=O)N2CCC(C(=O)NCCc3ccccc3)CC2)c1,30.2%,0.0%,46.1,-21.3%,u,13.9
Cc1ccc(-n2c3nc(=O)[nH]c(=O)c-3cc3c(C)nn(-c4ccccc4)c32)c(C)c1,u,4.8%,2.3,27.0%,u,-2.3
C/C=C\C(=O)Nc1cccc(C2=NOC3(C2)C[C@@H](C(N)=O)N(C(=O)CC(c2ccccc2)c2ccccc2)C3)c1 (some centres not stated),10.4µM*,4.2%,-7.8,-11.3%,13.1µM*,-2.6
